Pf Dd2 growth – P. falciparum Dd2 growth inhibitors, primary screen, SYBR Green fluorescence, single dose replicates | actives 2.3% (n = 94,000) | 72 h; hits give low values | activity change, % at 10 µM | AID 1159554, 2015; in the data active means activity change below about -80%
Tcruzi prolif – T. cruzi intracellular proliferation inhibitors, primary screen, cell-based, beta-gal Tulahuen parasites, NIH3T3 host, luminescence | T. cruzi beta-gal in NIH3T3, GalScreen luminescence, 90 h | inhibition, % at 8.34 µM | actives 5.9% (n = 77,000);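 active means mean inhibition above about 93%, with at least 55% of replicates each passing it, limit read from the data, passing the limit was not always enough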
C diff growth – C. difficile growth inhibitors, primary screen, HTS. Clostridium difficile clinical isolate growth, OD600, 24 h; hits give low values. growth activity, negative = inhibition, % at 16 µg/mL (by protocol). actives 0.25% (n = 86,000). AID 1259249, 2017;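 active means mean growth activity at or below -80% and every replicate also at or below -80%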
Each line names hits and unclear results; the compound was inactive in the other large screens; ! = not confirmed by another sample. Hits are enriched below; roughly 6.7% of the tested compounds scored in any of these assays.

CO[C@H]1CN(C)C(=O)c2cc(NS(C)(=O)=O)ccc2OC[C@H](C)N(Cc2nccs2)C[C@@H]1C	none (no result: C diff growth)
CO[C@@H]1CN(C)C(=O)c2ccc(NS(=O)(=O)c3ccc(C)cc3)cc2OC[C@@H](C)N(Cc2nccs2)C[C@@H]1C	none (no result: C diff growth)
C[C@H]1CN([C@@H](C)CO)C(=O)c2cc(NS(=O)(=O)c3cccs3)ccc2O[C@H]1CN(C)Cc1ccncc1	none
COc1ccc(S(=O)(=O)Nc2ccc3c(c2)C(=O)N([C@@H](C)CO)C[C@H](C)[C@H](CN(C)C(=O)Nc2cccc4ccccc24)OCCCC[C@H](C)O3)cc1	Pf Dd2 growth -86 (no result: C diff growth)
Cc1ccc(S(=O)(=O)Nc2ccc3c(c2)C(=O)N([C@@H](C)CO)C[C@@H](C)[C@H](CN(C)CC2CCCCC2)O3)cc1	none
O=C(C[C@@H]1C[C@@H]2c3cc(NC(=O)Nc4ccccc4)ccc3O[C@@H]2[C@H](CO)O1)NCc1ccccc1	none
COc1ccc2c3c(n(C)c2c1)[C@H](CO)N(C(=O)c1ccccc1)CC31CCN(C(=O)c2ccccc2)CC1	Pf Dd2 growth -88 (no result: Tcruzi prolif)
C[C@H]1CN([C@@H](C)CO)C(=O)c2cc(NC(=O)Cn3cnnn3)ccc2O[C@@H]1CN(C)S(=O)(=O)c1cn(C)cn1	none (no result: C diff growth)
COc1ccc(S(=O)(=O)Nc2ccc3c(c2)C(=O)N([C@H](C)CO)C[C@@H](C)[C@@H](CN(C)C(=O)Nc2cccc4ccccc24)OCCCC[C@@H](C)O3)cc1	Pf Dd2 growth -86 (no result: C diff growth)
COc1ccc(NC(=O)Nc2ccc3c(c2)C(=O)N([C@H](C)CO)C[C@H](C)[C@@H](CN(C)S(=O)(=O)c2ccc(OC)cc2)OCCCC[C@@H](C)O3)cc1	none
O=C(NCC[C@@H]1CC[C@@H](NS(=O)(=O)c2cccc(F)c2)[C@@H](CO)O1)C1CCCCC1	none (no result: Tcruzi prolif)
CCCN(C)C[C@H]1OCCCC[C@@H](C)Oc2ccc(NS(=O)(=O)c3cccs3)cc2C(=O)N([C@@H](C)CO)C[C@@H]1C	Pf Dd2 growth -90
COc1ccc2c3c(n(C)c2c1)[C@H](CO)NCC31CCN(S(=O)(=O)c2cccc(F)c2)CC1	Pf Dd2 growth -86 (no result: Tcruzi prolif)
CO[C@H]1CN(C)C(=O)c2cc(NC(C)=O)ccc2OC[C@H](C)N(Cc2ccncc2)C[C@H]1C	Pf Dd2 growth -80 (no result: C diff growth)
O=C(C[C@@H]1C[C@@H]2c3cc(NC(=O)Cc4ccncc4)ccc3O[C@@H]2[C@@H](CO)O1)NCc1ccccn1	none (no result: C diff growth)
N#C[C@H]1[C@H](c2ccc(-c3ccc(F)cc3)cc2)[C@H](CO)N1C(=O)Cc1ccccc1	none
CCCNC(=O)N1CC(=O)N2[C@H](C1)[C@@H](c1ccc(-c3cccc(C)c3)cc1)[C@@H]2CO	none (no result: Tcruzi prolif)
CC(C)CC#Cc1ccc2c(c1)O[C@H](CN(C)C(=O)Cc1ccncc1)[C@H](C)CN([C@H](C)CO)S2(=O)=O	none
CCCC(=O)Nc1ccc2c(c1)OC[C@@H](C)N(Cc1ccc(F)cc1)C[C@@H](C)[C@H](OC)CN(C)C2=O	Pf Dd2 growth -87 (no result: Tcruzi prolif)
COc1cccc(-c2ccc3c(c2)[C@@H]2[C@@H](CCN2Cc2ccccc2OC)[C@@H](CO)N3)c1	C diff growth -98.0
C[C@@H]1CN([C@H](C)CO)C(=O)c2cccc(NS(=O)(=O)c3ccccc3)c2O[C@@H]1CN(C)Cc1ccc(C(=O)Nc2ccccc2N)cc1	Pf Dd2 growth -84.6 (no result: Tcruzi prolif)
CCCN(C)C[C@@H]1Oc2cc(C#Cc3cccnc3)ccc2S(=O)(=O)N([C@@H](C)CO)C[C@@H]1C	Pf Dd2 growth -86
C[C@H]1CN([C@@H](C)CO)S(=O)(=O)c2ccc(-c3ccccc3)cc2O[C@H]1CN(C)C(=O)Nc1ccccc1F	Pf Dd2 growth -81 (no result: C diff growth)
CN(C)c1ccc2c(c1)[C@H]1C[C@@H](CC(=O)NCc3ccc(Oc4ccccc4)cc3)O[C@H](CO)[C@H]1O2	none (no result: Tcruzi prolif)
C[C@@H]1CN([C@H](C)CO)C(=O)c2cccc(NC(=O)CCCCCC(=O)Nc3ccccc3N)c2O[C@H]1CN(C)CC1CC1	none (no result: Tcruzi prolif)
COc1ccc(CN(C)C[C@H]2Oc3c(NC(=O)c4nc5ccccc5s4)cccc3C(=O)N([C@@H](C)CO)C[C@@H]2C)cc1	none
Cc1noc(C)c1S(=O)(=O)Nc1ccc2c(c1)C(=O)N([C@H](C)CO)C[C@H](C)[C@@H](CN(C)S(=O)(=O)c1cccs1)OCCCC[C@H](C)O2	none
N#C[C@@H]1[C@H](c2ccccc2)[C@H](CO)N1S(=O)(=O)c1ccc(F)cc1	none
C[C@@H]1CN([C@@H](C)CO)C(=O)Cc2cc(NC(=O)CCN3CCOCC3)ccc2O[C@@H]1CN(C)C(=O)Nc1ccccc1	none
CC=Cc1ccc2n(c1=O)C[C@@H]1[C@@H](CO)[C@H](C(=O)NCC3CC3)[C@H]2N1CC1CCOCC1 (mixture of isomers)	none
COc1ccc(OC(=O)N(C)C[C@@H]2OCc3ccccc3-c3ccccc3C(=O)N([C@@H](C)CO)C[C@@H]2C)cc1	none
COc1ccc2c3c([nH]c2c1)[C@H](CO)NCC31CCN(C(=O)c2ccccc2)CC1	Pf Dd2 growth -84 (no result: Tcruzi prolif)
CS(=O)(=O)N1[C@H](C#N)[C@H](c2ccccc2-c2ccc(F)cc2)[C@H]1CO	Pf Dd2 growth -86.4 (no result: Tcruzi prolif)
COc1ccc(C#Cc2ccc3c(c2)[C@H]2[C@H](CCN2Cc2ccncc2)[C@@H](CO)N3)cc1	Pf Dd2 growth -91.7 (no result: Tcruzi prolif)
Cc1ccc(S(=O)(=O)N(C)C[C@H]2OCc3ccccc3-c3c(n(C)c4ccccc34)C(=O)N([C@@H](C)CO)C[C@H]2C)cc1	Pf Dd2 growth -86 (no result: C diff growth)
O=C(C[C@@H]1C[C@H]2c3cc(NC(=O)c4ccc5c(c4)OCO5)ccc3O[C@H]2[C@H](CO)O1)NCc1ccc(Cl)cc1	none
O=C(C[C@@H]1C=C[C@H](NC(=O)C2CCC2)[C@@H](CO)O1)NCc1ccncc1	none
CCC(=O)N1C[C@@H](C)[C@H](OC)CN(C)C(=O)c2ccc(NC(=O)c3cnccn3)cc2OC[C@H]1C	none (no result: C diff growth)
C[C@@H]1CCCCO[C@@H](CN(C)S(=O)(=O)c2ccccc2)[C@H](C)CN([C@H](C)CO)C(=O)c2cc(NC(=O)Nc3ccc(C(F)(F)F)cc3)ccc2O1	none
CCNC(=O)[C@@H]1[C@@H](CO)[C@@H]2Cn3c(cccc3=O)[C@H]1N2C(=O)Nc1cc(F)ccc1F	none (no result: Tcruzi prolif)
COc1ccccc1-c1ccc(C2[C@@H]3CN(Cc4cccc(F)c4)C[C@H]2N3)cc1 (stereo partly specified)	C diff growth -90! (no result: Tcruzi prolif)
CN(C)CC(=O)Nc1ccc2c(c1)[C@@H]1C[C@@H](CC(=O)NC3CCCC3)O[C@@H](CO)[C@@H]1O2	none (no result: C diff growth)
COc1ccc(S(=O)(=O)N2CC[C@H]3[C@H](CO)Nc4ccc(C#Cc5ccccc5OC)cc4[C@H]32)cc1	none (no result: Tcruzi prolif)
C[C@@H]1CCCCO[C@H](CN(C)C(=O)Nc2ccc(C(F)(F)F)cc2)[C@H](C)CN([C@H](C)CO)C(=O)c2cc(NS(=O)(=O)c3ccc(F)cc3)ccc2O1	none
COc1ccc2c3c(n(C)c2c1)[C@@H](CO)N(C(=O)CN(C)C)CC31CN(Cc2cccnc2)C1	none (no result: Tcruzi prolif, C diff growth)
CCCC#Cc1ccc2c(c1)O[C@@H](CN(C)C(=O)NC(C)C)[C@@H](C)CN([C@H](C)CO)S2(=O)=O	none

Screens: PubChem BioAssay, Broad Institute
